Assay results from the supplement of paper PMC12669032.

test system: Coprococcus comes; experiment: growth AUC relative to DMSO control (median of replicates) (fraction); higher = more growth (less inhibition), active = hit call of the paper; details: 20 µM; 24 h;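 active = AUC reduced over 20% with Padj below 0.05 in at least 2 of 3 replicates; inactive = otherwise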
Summary of the method: (§1)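 Each value is the median of three biological replicates, grown on separate days, of a gut bacterial monoculture incubated anaerobically at 37 °C in mGAM with 20 µM compound (1% DMSO). Cultures started at OD600 0.05 and were read at OD600 hourly for 24 h, with the minimum OD set to 0. Area under the growth curve was normalised to the plate median of solvent-only wells, or to row and column medians on the industrial chemical plate.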

Growth AUC, inactive:
O=C(O)Cc1c(Cl)ccc(Cl)c1Cl 0.959
COc1cc(OC)c(Cl)cc1N 1.03
O=S(Cc1ccc(Cl)cc1)c1ccc(Cl)cc1 (stereo not drawn) 1
Cc1cc(C)c(C2=C(O)C3(CCCC3)OC2=O)c(C)c1 0.981
CN(C)C(=O)c1cccnc1S(N)(=O)=O 1.03
CCCN(CCOc1c(Cl)cc(Cl)cc1Cl)C(N)=O 1
Cc1nn(C)c(OCC(=O)c2ccccc2)c1C(=O)c1ccc(Cl)cc1Cl 1.02
CC(C)(C)Nc1nc(N)nc(Cl)n1 0.999
COC(=O)c1c(Cl)nn(C)c1S(=O)(=O)NC(=O)Nc1nc(OC)cc(OC)n1 1
[S] 0.956
CCCCCCCCc1c(CC)nc2ncnn2c1N 1.01
Cn1cc(C(=O)Nc2ccccc2-c2cc(F)c(F)c(F)c2)c(C(F)F)n1 0.97
CCCOc1nc2ccc(I)cc2c(=O)n1CCC 1.04
CNc1nc(NC(C)C)nc(SC)n1 0.962
CC(C)(C)[C@@H](O)[C@@H](Cc1ccc(Cl)cc1)n1cncn1 (mixture of isomers) 0.994
Cc1ccc2c(c1)[C@H](Nc1nc(N)nc(C(C)F)n1)[C@@H](C)C2 (stereo partly drawn) 0.968
CCN(CC)c1nc(C)cc(=O)[nH]1 1.04
Clc1ccc(C(c2ccccc2Cl)C(Cl)Cl)cc1 (stereo not drawn) 1.03
CSc1nc(NC2CC2)nc(NC(C)(C)C)n1 0.981
CCc1cccc(C)c1N(C(=O)C(=O)O)[C@@H](C)C(=O)O 1.02
CCNc1nc(NC(C)(C)C)[nH]c(=O)n1 0.988
CC(C)N(C(=O)C(=O)O)c1ccccc1 1.03
Cc1nn(C)c(F)c1C(=O)Nc1ccccc1C(C)CC(C)C (stereo not drawn) 0.985
CC(C)c1cc(Oc2ccccc2)cc(C(C)C)c1NC(=S)NC(C)(C)C 0.896
CCCCOCCOC(=O)COc1ccc(Cl)cc1Cl 0.982
CCOC(=O)C(C)Oc1ccc(Oc2nc3ccc(Cl)cc3o2)cc1 (racemic) 0.993
C/C=C/C(=O)Oc1c(C(C)CCCCCC)cc([N+](=O)[O-])cc1[N+](=O)[O-] (mixture of isomers) 0.509
c1ccc2c(c1)Cc1ccccc1-2 1.01
CC(C)(C)C(O)/C(=C\c1ccc(Cl)cc1)n1cncn1 (stereo not drawn) 1.03
Oc1ccccc1 1.03
Cc1c(Br)c2ccc(F)cc2n1S(=O)(=O)c1ncn(S(=O)(=O)N(C)C)n1 1.03
NC(Cn1cncn1)C(=O)O (stereo not drawn) 1.01
CCCCC(CC)COC(=O)COc1ccc(Cl)cc1C (stereo not drawn) 1.03
c1ccc(CNc2ncnc3nc[nH]c23)cc1 1.06
CON=C(Cc1cccnc1)c1ccc(Cl)cc1Cl 0.94
COC(=O)Cc1cccc2ccccc12 0.997
CC1(C)C(=O)Oc2ccc(OS(C)(=O)=O)cc21 0.992
CN(C)c1ccc(N=NS(=O)(=O)[O-])cc1.[Na+] 1.03
CCOC(=O)Cn1c(=O)sc2cccc(Cl)c21 0.959

test system: Escherichia coli ED1a; experiment: as above; details: 20 µM; 24 h
Summary of the method: as §1

Growth AUC, inactive:
O=C(O)Cc1c(Cl)ccc(Cl)c1Cl 0.947
COc1cc(OC)c(Cl)cc1N 1
O=S(Cc1ccc(Cl)cc1)c1ccc(Cl)cc1 (stereo not drawn) 0.986
Cc1cc(C)c(C2=C(O)C3(CCCC3)OC2=O)c(C)c1 0.997
CN(C)C(=O)c1cccnc1S(N)(=O)=O 1.05
CCCN(CCOc1c(Cl)cc(Cl)cc1Cl)C(N)=O 1.01
Cc1nn(C)c(OCC(=O)c2ccccc2)c1C(=O)c1ccc(Cl)cc1Cl 0.995
CC(C)(C)Nc1nc(N)nc(Cl)n1 1.03
COC(=O)c1c(Cl)nn(C)c1S(=O)(=O)NC(=O)Nc1nc(OC)cc(OC)n1 1.01
[S] 0.976
CCCCCCCCc1c(CC)nc2ncnn2c1N 0.986
Cn1cc(C(=O)Nc2ccccc2-c2cc(F)c(F)c(F)c2)c(C(F)F)n1 0.985
CCCOc1nc2ccc(I)cc2c(=O)n1CCC 0.991
CNc1nc(NC(C)C)nc(SC)n1 1
CC(C)(C)[C@@H](O)[C@@H](Cc1ccc(Cl)cc1)n1cncn1 (mixture of isomers) 1
Cc1ccc2c(c1)[C@H](Nc1nc(N)nc(C(C)F)n1)[C@@H](C)C2 (stereo partly drawn) 1.03
CCN(CC)c1nc(C)cc(=O)[nH]1 0.995
Clc1ccc(C(c2ccccc2Cl)C(Cl)Cl)cc1 (stereo not drawn) 1
CSc1nc(NC2CC2)nc(NC(C)(C)C)n1 1.03
CCc1cccc(C)c1N(C(=O)C(=O)O)[C@@H](C)C(=O)O 1.01
CCNc1nc(NC(C)(C)C)[nH]c(=O)n1 1.02
CC(C)N(C(=O)C(=O)O)c1ccccc1 1.06
Cc1nn(C)c(F)c1C(=O)Nc1ccccc1C(C)CC(C)C (stereo not drawn) 1.02
CC(C)c1cc(Oc2ccccc2)cc(C(C)C)c1NC(=S)NC(C)(C)C 1.01
CCCCOCCOC(=O)COc1ccc(Cl)cc1Cl 0.983
CCOC(=O)C(C)Oc1ccc(Oc2nc3ccc(Cl)cc3o2)cc1 (racemic) 0.967
C/C=C/C(=O)Oc1c(C(C)CCCCCC)cc([N+](=O)[O-])cc1[N+](=O)[O-] (mixture of isomers) 0.976
c1ccc2c(c1)Cc1ccccc1-2 1.03
CC(C)(C)C(O)/C(=C\c1ccc(Cl)cc1)n1cncn1 (stereo not drawn) 0.988
Oc1ccccc1 1
Cc1c(Br)c2ccc(F)cc2n1S(=O)(=O)c1ncn(S(=O)(=O)N(C)C)n1 0.999
NC(Cn1cncn1)C(=O)O (stereo not drawn) 0.966
CCCCC(CC)COC(=O)COc1ccc(Cl)cc1C (stereo not drawn) 0.981
c1ccc(CNc2ncnc3nc[nH]c23)cc1 0.989
CON=C(Cc1cccnc1)c1ccc(Cl)cc1Cl 1
COC(=O)Cc1cccc2ccccc12 0.969
CC1(C)C(=O)Oc2ccc(OS(C)(=O)=O)cc21 0.984
CN(C)c1ccc(N=NS(=O)(=O)[O-])cc1.[Na+] 1.02
CCOC(=O)Cn1c(=O)sc2cccc(Cl)c21 1.01
